# Measured values as given in PubChem BioAssay AID1561 (National Center for Advancing Translational Sciences (NCATS), 2009).
# Active and inactive are the calls of the source. The call rests on the fitted dose curve; in most records, active means well fitted curve in the direction sought with a large enough effect; inactive means no such curve, though single readings can be large or run the other way.
# Assay: Secondary Assay for lipid storage modulators. Cytotoxcity
# Conditions: Drosophila S3 cells viability, CellTiter-Glo luminescence, 24 h; series mostly up to 46.1 µM
# Excerpt: NIH Molecular Libraries Probe Production Centers Network [MLPCN] NIH Chemical Genomics Center [NCGC] MLPCN Grant: TBA Assay Submitter (PI): Beller, Mathias; Max-Planck-Institut fur Biophysikalische Chemie, Germany. NCGC Assay Overview: Storing lipids as a reservoir for energy or the anabolism of elementary metabolites is a common feature of probably all cells and is conserved from bacteria to humans. The universal cellular lipid storage organelle is the so-called lipid storage droplet (LD). Although ubiquitous, LDs share a simple structure composed of a hydrophobic core that harbors the storage lipids, which is shielded by a droplet-specific phospholipid monolayer to which proteins are attached. The current model of LD biogenesis involves an incorporation of the lipid core into the membrane leaflets of the endoplasmic reticulum (ER) followed by a subsequent budding-like maturation of a LD, which ultimately pinches off. Once released, LD volume can increase by localized lipogenesis or fusion of existing droplet. Storage lipids are re-mobilized enzymatically by lipase activity. […]
# Assay Protocol Summary: Cytotoxcity assay was performed with embryonic Drosophila S3 cells (Bloomington Drosophila Genomics Resource Center [DGRC]). […] Luminescence was detected on the Perkin Elmer ViewLux.
row,SMILES,outcome
1,COC(=O)c1ccccc1NC(=O)c1ccc(F)cc1,inactive
